Laboratory results reported in PubChem BioAssay (NCI).
“And” between values parts separate entries of the source, which are not always exact repeats. Equal entries are not always repeated. About 83,000 compounds went through this panel and 20% of them were active in at least one assay; those are over-represented in the sample as a whole.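 Each cell line was grown in a 96-well plate and treated with one concentration of compound for 48 hours. Values below 10 were considered active.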 The source made the active and inactive calls.

Each compound was assayed on HL-60(TB) leukemia (assay: NCI-60 one-dose screen, 48 h (100 = growth as untreated, 0 = no growth, -100 = all killed)). Conditions: 10 µM unless noted.

SMILES	growth
COc1ccc(C(=O)n2nc(CC(=O)NCc3ccccc3)nc2N)cc1	91.9% (inactive)
CN(Cc1ccccc1)c1nc(Cl)c(C2CC(c3ccc(Cl)cc3)=Cc3[nH][nH]c(=O)c32)s1 (stereo not given)	104% (inactive)
COc1cc(C(=O)N2CCN(c3ccccc3)CC2)c2ccccc2n1	-1.74% (active)
COc1ccc(Oc2ccccc2NC(=O)CNC(=O)c2cccc3ccccc23)cc1	-22.8% [5 µM] (active)
CC(=O)N1N=C(C2C(=O)N(C)C(=O)N(C)C2=O)CC1c1ccccc1C(=O)O (stereo not given)	92.2% (inactive)
CC(=O)OCC(COC(C)=O)(COC(C)=O)COC(C)=O	104% (inactive)
O=C(Nc1cccc(Cn2c(=O)[nH]c3ccc(Oc4ncccn4)cc3c2=O)c1)c1ccc(Cl)cc1	64.2% (inactive)
Cc1ccc(Cc2cnc(NC(=O)c3cc(Br)cs3)s2)cc1	8.08% (active)
Cc1cc(C)c(N)c(Br)c1	97.9% (inactive) and 69% (inactive)
ON=C1CCCCCCCC1	61.9% (inactive) and 105% (inactive)
Nc1cc2c(cc1N)-c1ccccc1C2	7.76% (active) and 64.3% (inactive)
Nc1ccccc1SC1CC(=O)N(c2cccc3ccccc23)C1=O (stereo not given)	97% (inactive)
Cc1cc(C)c(CC(=O)O)c(C)c1	97.3% (inactive)
O=C(Nc1ccc(-n2ccc3c(NC(=O)c4ccccc4)nccc32)cc1)Nc1cccc(C(F)(F)F)c1	63.8% (inactive)
O=C1Nc2ccccc2/C1=C\c1nc(C2CCN(S(=O)(=O)c3ccc(F)cc3)CC2)n2ccccc12	92.3% (inactive)
Cc1ccc(-n2nnc3c(sc4ccccc43)c2=O)cc1	92.9% (inactive)
C=C1C(=O)O[C@H]2[C@H]1CC/C(COC(=O)Nc1nc3ccccc3[nH]1)=C\CC[C@@]1(C)O[C@@H]21	5.13% (active)
Cc1ccc(C)c2c1sc1nc3nc4sc5ccccc5n4c(=N)c3c(=O)n12	89% (inactive)
O=C(Nc1ccc(OS(=O)(=O)c2ccccc2)cc1)C12CC3CC(CC(C3)C1)C2	37.3% (inactive)
Cc1sc2nc(NCCc3c[nH]c4ccc(Cl)cc34)[nH]c(=O)c2c1C	7.05% (active)

SMILES	growth
CC1=C/C(=C(\c2ccc(N(C)C)cc2)c2ccc([N+](C)(C)C)cc2)C=CC1=[N+](C)C	98.6% (inactive)
COC1=CC(c2ccc[nH]2)=N/C1=C\c1[nH]c(C)c(C(=O)OCc2ccccc2)c1C	-8.78% (active)
O=C1CC(=O)N(C(=O)c2nn(-c3ccc(Cl)cc3)cc2O)N1	4.53% (active)
COC(=O)CCCNS(=O)(=O)c1cc(C(=O)Nc2ccc(NC(=O)c3cc(S(=O)(=O)NCCCC(=O)OC)c(O)c(O)c3O)cc2)c(O)c(O)c1O	68% (inactive)
O=[N+]([O-])c1ccc2[nH]cc(-c3c4ccccc4cc4[nH]c5ccc([N+](=O)[O-])cc5c34)c2c1	11.7% (inactive)
Cc1ccccc1NC(=O)N/C(N)=N/c1nc(C)c(C)s1	-2.57% (active)
CCN(CC)CCNc1cc(-c2cccc(OC(F)(F)F)c2)nc2ccc(N3CCCC3)cc12	-55.4% (active) and -26.1% (active) and 12.6% (inactive)
O=C(CN1CCCCC1)Sc1nnc2sc3ccccc3n12	98.6% (inactive)
N#C/C(=C\c1ccc(Br)cc1)n1nnc2ccc(F)cc21	-23.2% (active)
CC(=O)Nc1ccc2cc3ccc(NC(C)=O)cc3nc2c1	131% (inactive) and 96.4% (inactive)
C[C@H]1[C@H](C)CC[C@]2(C(=O)Nc3ccc4ncccc4c3)CC[C@]3(C)C(=CC[C@@H]4[C@@]5(C)CCCNC(C)(C)[C@@H]5CC[C@]43C)[C@H]12	-45.2% (active)
O=[N+]([O-])c1ccc(-c2nc(N3CCOCC3)c3c4c(sc3n2)CCCC4)cc1	92.2% (inactive)
Clc1ccc(-c2nnc(COc3ccc(C4=NNC(c5ccco5)C4)cc3)o2)cc1 (stereo not given)	79.6% (inactive)
O=[N+]([O-])c1ccc(N/N=C\c2cc(Br)ccc2O)nc1	11.7% (inactive) and -8.74% (active)
COc1ccc(-c2csc(N(C(=O)N3CCN(c4cc5c(cc4F)c(=O)c(C(=O)O)cn5C4CC4)CC3)c3ccccc3)n2)cc1	-29.6% (active)
COC(=O)/C=C\C(=O)OC	90.5% (inactive)
CC(=O)NC1C(O[C@H]2C[C@H]3[C@@H]4CC=C5C[C@@H](O)CC[C@]5(C)[C@H]4CC[C@]3(C)[C@H]2[C@H](C)C(=O)CCC(C)C)OCC(O)C1O (stereo not given in full)	10.1% (inactive)
COc1ccc2cc(/C=C3\N=C(c4cc(OC)c(OC)c(OC)c4)OC3=O)c(OC)nc2c1	95.3% (inactive)
NC(=O)C1CC2C=CC1C2 (stereo not given)	108% (inactive) and 106% (inactive)
C#Cc1c2c(c(OC)c3c1OCO3)[C@H]([C@H]1OC(=O)c3c1ccc(OC)c3OC)N(C)CC2	72.5% (inactive)
